Only some compounds are listed: those with a hit (about 5.5% of all), similar ones and a draw of the others.
MBNL1 CUG block: inhibitors of human MBNL1 binding to CUG repeat RNA; Q9NR56; TR-FRET MBNL1-His/biotin-(CUG)12 binding, 665/545 ratio; Potency, µM (top dose mostly 57.5 µM), most hits filed as inhibitors; hit rate 0.036% among 280,000; AID 2675; active means well fitted inhibition curve with a large enough effect in the signal ratio, with a control signal flat, not every such curve was filed as active; inconclusive means small, poorly fitted or top-dose-only effect, or effect the other way, or a change in a side signal; inactive means no such curve, though single readings can be large or run the other way; the % refers to the signal ratio
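MBNL1-His + Biotin-(CUG)12, cpd titration 92 nM–58 uM; Tb anti-His Ab 0.055 ng/ul, SA-XL665 5 nM (final); 60 min RT; ratiometric 665/545 nm, Ex 340 nm; normalized to buffer and full-complex controls.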
CBFb RUNX1 block: blocks binding between human CBF-beta and RUNX1 | Q01196+Q13951 | AlphaScreen CBFb-His/RUNX1-biotin binding, biochemical | Potency, µM (highest dose often 59.8 µM), most hits filed as inhibitors | 230,000 tested, under 10 active | AID 1477
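AlphaScreen proximity signal reports loss of binding between His-tagged CBF-beta and biotin-labelled RUNX1, each at 30 nM. Proteins are pre-associated for 20 minutes, compounds added for 15 minutes, then beads for 90 minutes, all at ambient temperature.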
VP16 counter: inhibits Gal4-VP16 luciferase reporter, ROR gamma counter-screen; Drosophila S2 Gal4-VP16 UAS-luciferase, luminescence, 20 h; Potency, µM (doses to about 53.6 µM), actives largely listed as inhibitors; hit rate 3.5% among 310,000; AID 2546;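 further: Gal4-VP16 expression switched on by copper sulfate through the metallothionein promoter; nearly all actives have a fitted effect of over 50% in size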
CtBP-E1A blk: inhibitors of CtBP/E1A interaction; AlphaScreen GST-E1A/His-CtBP binding, 1536-well; active compounds read low; activity change, % (no concentration beside the values); hit rate 0.49% among 340,000; AID 651724; in the data active means activity change below about -65%; inconclusive means mostly about -30% to -63%
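Protein mix (5X: 125 nM each GST-E1A, His-CtBP) was incubated with pinned compound 2 h at 37 deg C in dark, in 50 mM Tris pH 8.0 buffer with 300 mM NaCl. Glutathione donor and nickel acceptor beads followed; AlphaScreen signal read after 1 h.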
RORg inh: ROR gamma (mouse) transcription inhibition | Drosophila S2 Gal4-RORgamma UAS-luciferase reporter, 20 h | Potency, µM (top dose mostly 53.6 µM), usual class: inhibitors | hit rate 5.4% among 310,000 | P51450 | AID 2551; further: nearly all actives have a fitted effect of over 60% in size
Target sequence (P51450 whole entry, looked up, the tested form may be a part): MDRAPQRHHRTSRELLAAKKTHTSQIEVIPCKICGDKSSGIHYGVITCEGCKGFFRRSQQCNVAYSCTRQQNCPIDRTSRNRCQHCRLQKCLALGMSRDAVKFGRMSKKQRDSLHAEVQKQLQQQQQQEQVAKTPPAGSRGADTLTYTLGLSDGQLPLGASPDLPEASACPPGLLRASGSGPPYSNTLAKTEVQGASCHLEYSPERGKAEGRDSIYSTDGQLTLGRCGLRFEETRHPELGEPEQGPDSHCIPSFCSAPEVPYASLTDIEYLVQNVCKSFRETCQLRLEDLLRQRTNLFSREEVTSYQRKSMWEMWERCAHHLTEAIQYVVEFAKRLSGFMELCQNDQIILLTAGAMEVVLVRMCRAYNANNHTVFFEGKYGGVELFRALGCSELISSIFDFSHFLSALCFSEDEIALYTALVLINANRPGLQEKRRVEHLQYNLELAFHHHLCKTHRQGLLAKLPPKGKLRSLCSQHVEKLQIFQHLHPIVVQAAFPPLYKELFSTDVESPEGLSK
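Drosophila S2 cells stably expressing Gal4-DBD/mouse RORγ fusion under metallothionein promoter plus UAS-luciferase; compound 1 h, then 700 uM CuSO4 induction for 20 h at ambient temperature; inhibition read as reduced luminescence.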
Six1-Eya2 blk: inhibitors of human Six1/Eya2 interaction. Q15475+O00167. AlphaScreen GST-Six1/His-Eya2 binding, biochemical; active compounds read low. activity change, % (test concentration not listed). hit rate 0.56% among 360,000. AID 651725; in the data active means activity change below about -65%; inconclusive means mostly about -30% to -63%
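AlphaScreen with GST-Six1 and His-Eya2 (5X mix: 250 nM and 500 nM), glutathione donor and nickel acceptor beads; buffer 50 mM Tris pH 8.0, 300 mM NaCl, 1 mM TCEP; 1 h at 37 C in the dark.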
Numbers stand for hits; [ ] = another dose, or the depositor's remark. Unless noted, the call rests on the fitted dose curve; in most records, active means well fitted curve in the direction sought with a large enough effect; inconclusive means small, poorly fitted or top-dose-only effect, or another doubt; inactive means no such curve, though single readings can be large; an effect the other way counts as inactive or inconclusive.

Screening CCC(=O)NC(C)C(c1cccs1)N1CCOCC1 (configuration not stated) returned CtBP-E1A blk inactive and Six1-Eya2 blk inactive.
C=CCNC(=O)CC(=O)N/N=C/c1ccc(F)cc1 was read as MBNL1 CUG block inactive, CBFb RUNX1 block inactive, VP16 counter inactive, CtBP-E1A blk inactive, RORg inh inactive and Six1-Eya2 blk inactive.
For C/C(=N\NC(=O)c1ccc(F)cc1)c1ccccn1 the results were MBNL1 CUG block inactive, VP16 counter 0.4µM, RORg inh 0.25µM and Six1-Eya2 blk -92.
Screening O=[N+]([O-])c1cccc(/C=C/c2ccc3cccc(O)c3n2)c1 returned MBNL1 CUG block inactive, VP16 counter 4.5µM, CtBP-E1A blk inactive, RORg inh 3.2µM and Six1-Eya2 blk inactive.
For COc1ccccc1NS(=O)(=O)c1cccc(C(=O)N/N=C/c2cn(-c3ccccc3)nc2-c2ccccc2)c1 the results were MBNL1 CUG block inactive, CBFb RUNX1 block inactive, VP16 counter 6.31µM, CtBP-E1A blk inactive, RORg inh 1.58µM and Six1-Eya2 blk inactive.
O=c1c2ccccc2nc2c3ccccc3c(NCCO)nn12 was read as MBNL1 CUG block inactive, CBFb RUNX1 block inactive, VP16 counter inactive, CtBP-E1A blk -71, RORg inh inactive and Six1-Eya2 blk -69.
`CCOC(=O)c1ccc(NC(=S)NCc2ccc(S(N)(=O)=O)cc2)cc1` gave MBNL1 CUG block inactive, VP16 counter inactive, CtBP-E1A blk inactive, RORg inh inactive and Six1-Eya2 blk inactive.
`CCC(=O)OCCNc1cc(SCCC(=O)OC)c2nonc2c1[N+](=O)[O-]` gave MBNL1 CUG block inconclusive, CBFb RUNX1 block inactive, VP16 counter inconclusive, CtBP-E1A blk inactive, RORg inh inactive and Six1-Eya2 blk inactive.
Screening CCOC(=O)c1c(C)n(O)c2ccc(Cl)cc2c1=O returned MBNL1 CUG block inactive, CBFb RUNX1 block inactive, VP16 counter 16µM, CtBP-E1A blk inactive, RORg inh inconclusive and Six1-Eya2 blk inactive.
`C=CCNc1cc(C(F)(F)F)nc(-c2ccccn2)n1` gave MBNL1 CUG block inactive, CBFb RUNX1 block inactive, VP16 counter 7.08µM, CtBP-E1A blk inactive, RORg inh 1.58µM and Six1-Eya2 blk inactive.
For CCn1cc(C(=O)O)c(=O)c2cc(F)c(N3CCN(C(=S)NC(=O)c4ccccc4)CC3)cc21 the results were MBNL1 CUG block inactive, CBFb RUNX1 block inactive, VP16 counter inactive, CtBP-E1A blk inactive, RORg inh inactive and Six1-Eya2 blk inactive.
`COCCN(C(=O)CCC(=O)Nc1cc(C)on1)C(C(=O)NC(C)(C)C)c1cccc(OC)c1OC` (configuration not stated) gave MBNL1 CUG block inactive, VP16 counter inactive, CtBP-E1A blk inactive, RORg inh inactive and Six1-Eya2 blk inactive.
For Cc1ccc(C)c(/C=N/Nc2ccccn2)c1 the results were MBNL1 CUG block inactive, CBFb RUNX1 block inactive, VP16 counter inactive, CtBP-E1A blk inactive, RORg inh 10µM and Six1-Eya2 blk inactive.
`Cc1nonc1C(=O)N/N=C/c1ccc(O)cc1O` gave MBNL1 CUG block inactive, CBFb RUNX1 block inactive, VP16 counter inactive, RORg inh inactive and Six1-Eya2 blk -90.
For c1cnc(NCCSSCCNc2ncccn2)nc1 the results were CtBP-E1A blk inactive and Six1-Eya2 blk inactive.
For CCOC(=O)C1CCN(C2=C(NS(=O)(=O)c3ccc(Br)cc3)C(=O)c3ccccc3C2=O)CC1 the results were MBNL1 CUG block inconclusive, VP16 counter inactive, RORg inh inactive and Six1-Eya2 blk -80.
`COc1ccc(/C=C/c2nc3ccccc3n2Cc2ccc(OC)c(OC)c2)cc1` gave MBNL1 CUG block inactive, CBFb RUNX1 block inactive, VP16 counter inconclusive, RORg inh 13µM and Six1-Eya2 blk inactive.
`CCc1c(C(=O)NNC(=S)NC2CCCCC2)csc1C` gave MBNL1 CUG block inactive, CBFb RUNX1 block inactive, VP16 counter inconclusive, CtBP-E1A blk inactive, RORg inh 1.1µM and Six1-Eya2 blk inactive.

High-throughput results (PubChem)
